# According to PubChem BioAssay (NCATS):
# Results filed as inconclusive are left out. A number with no mark means an inactive call. The source made the active and inactive calls. Calls follow the shape of the dose curve; as a rule, active = well fitted inhibition curve with a large enough effect; inconclusive = small, poorly fitted or top-dose-only effect; inactive = flat fitted curve, though single readings scatter. Where a SMILES comes first, the peptide text is derived from it. [ ]: non-standard residue; d: D form.
# Experiment: Primary qHTS for inhibitors of nuclear receptor binding SET domain protein 2 (NSD2) in an isogenic RCH-ACV NSD2 p.E1099K mutant (9B) (AID 1645876); also: nearly all actives have a fitted effect of over 70% in size
# Conditions: RCH-ACV (leukaemia line) NSD2 E1099K (9B) viability, CellTiter-Glo, 72 h; series mostly up to 44.9 µM; activity change, negative = viability loss: at the top concentration
# % is scaled to controls: 0 for no effect and ±100 for the full control effect; potency is read from the fitted curve at half-maximal effect.
SMILES,outcome,Potency,"activity change, negative = viability loss"
COC(=O)C1=COC(O[C@@H]2O[C@H](CO)[C@@H](O)[C@H](O)[C@H]2O)/C(=C\COC(=O)c2ccc(OC3OC(CO)C(O)C(O)C3O)c(OC)c2)C1CC(=O)OCCc1ccc(O)cc1 (stereo not given in full),inactive [at 9.23 µM],–,–
COc1ncc(-c2ccc3c(Nc4cc(Oc5cc(F)cc(F)c5)cc(C(=O)O)c4)c(S(=O)(=O)NC4CC4)cnc3c2)c(OC)n1,–,inactive,–
CC1(C)CC[C@]2(C(=O)O)CC[C@]3(C)C(=CCC4[C@@]5(C)CCC(O[C@@H]6OC[C@H](O)[C@H](O)[C@H]6O[C@@H]6O[C@H](CO)[C@@H](O)[C@H](O)[C@H]6O)[C@@](C)(CO)C5CC[C@]43C)[C@@H]2C1 (stereo not given in full),–,–,-4.84% [at 17.3 µM]
CC1CCC2(C(=O)OC3OC(CO)C(O)C(O)C3O)CCC3(C)C(=CCC4C5(C)CC(O)C(O)C(C)(C(=O)O)C5CCC43C)C2C1(C)O (stereo not given),inactive [at 17.3 µM],–,–
Nc1ccn([C@@H]2C(F)=C(CO)[C@@H](O)[C@H]2O)c(=O)n1,–,372 nM (active),–
CC(=O)O[C@@]1(C)C[C@@H](O)[C@]2(O)C=CO[C@@H](O[C@@H]3O[C@H](CO)[C@@H](O)[C@H](O)[C@H]3O)[C@@H]21,–,–,-0.184% [at 17.3 µM]
C=C(C)[C@@H](C)[C@H]1O[C@]23C[C@]4(CO2)C(CCC2[C@@]5(C)CC[C@H](O[C@@H]6OC[C@H](O)[C@H](O[C@@H]7O[C@H](CO)[C@@H](O)[C@H](O)[C@H]7O)[C@H]6O[C@@H]6O[C@@H](CO)[C@H](O)[C@H]6O)C(C)(C)C5CC[C@]24C)C3[C@@](C)(O)[C@@H]1OC(C)=O (stereo not given in full),inactive [at 9.23 µM],–,–
C=C1CC2C3(C)C(OC(C)=O)CC(=O)OC(C)(C)C3C(O)C(OC(C)=O)C2(C)C2C(=O)OC(C)C(=O)C12C (stereo not given),–,–,-15.7% [at 17.3 µM]
CC(C)(O)C1CCC2(C)C3C(O)C4C(C13)C42CO (stereo not given),–,–,-1.3%
C/C=C1\[C@H](O[C@@H]2O[C@H](CO)[C@@H](O)[C@H](O)[C@H]2O)OC=C(C(=O)OC)[C@H]1CC(=O)OC,–,–,-9.56% [at 17.3 µM]
C/C=C1/[C@H](O[C@@H]2O[C@H](CO)[C@@H](O)[C@H](O)[C@H]2O)OC=C(C(=O)OC)[C@H]1CC(=O)O[C@@H]1O[C@H](CO)[C@@H](O)[C@H](O)[C@H]1O,inactive [at 17.3 µM],–,–
CC(=O)c1c(C)cc(O)cc1O[C@@H]1O[C@H](CO)[C@@H](O)[C@H](O)[C@H]1O,inactive,–,–
COc1cc2c(cc1O)CCN[C@]21CS[C@@H]2c3c(OC(C)=O)c(C)c4c(c3[C@H](COC1=O)N1[C@@H]2[C@H]2c3c(cc(C)c(OC)c3O)C[C@@H]([C@@H]1O)N2C)OCO4,–,1.7 nM (active),–
C=C(C(=O)OC)C1CCC2(C)C(O[C@@H]3O[C@H](CO)[C@@H](O)[C@H](O)[C@H]3O)CC(=O)C(C)C2C1O (stereo not given in full),–,–,-0.0094% [at 17.3 µM]
C=C1[C@@H]2[C@H]3OC(=O)C(=C)[C@@H]3CC[C@@](C)(O)[C@@H]2C[C@@H]1O[C@@H]1O[C@H](CO)[C@@H](O)[C@H](O)[C@H]1O,inactive [at 17.3 µM],–,–
CC1OC(OC2C(C)OC(OC3C(OC(=O)/C=C/c4ccc(O)cc4)C(CO)OC(OC4(COC(=O)/C=C/c5ccc(O)cc5)OC(CO)C(O)C4O)C3OC3OCC(O)(CO)C3O)C(O)C2O)C(O)C(O)C1O (stereo not given),–,–,-6.92% [at 9.23 µM]
CN1C(=O)c2ccccc2-n2c(nc3ccccc3c2=O)[C@@]12O[C@H]2c1ccccc1,–,–,-8.15%
COC1CCCC/C(C)=C/C2C=C(C)C(C)C3C(CC(C)C)NC(=O)C23C(=O)C1 (stereo not given),–,–,-11.9% [at 17.3 µM]
C[C@@H]1CCC2C(C)(C)[C@H](O)CC[C@]2(C)[C@@]12Cc1c(O)cc3c(c1O2)CN(CCO)C3=O (stereo not given in full),–,–,-10% [at 17.3 µM]
CC(=O)OC1C(O)CC(O[C@@H]2O[C@H](CO)[C@@H](O)[C@H](O)[C@H]2O)C2CCC3C(=O)OC(c4ccoc4)CC3(C)C21 (stereo not given in full),–,–,-11.5% [at 17.3 µM]

SMILES,outcome,Potency,"activity change, negative = viability loss"
CC1(O)CCC2C(C(=O)O)=COC(OC3OC(CO)C(O)C(O)C3OC(=O)/C=C/c3ccc(O)cc3)C21 (stereo not given),–,–,-4.86% [at 17.3 µM]
CC(C)(O)/C=C1/C(=O)C(C)(C)C(=O)C(C)(C)C1(O)O[C@@H]1O[C@H](COC(=O)c2cc(O)c(O)c(O)c2)[C@@H](O)[C@H](O)[C@H]1O (stereo not given in full),–,–,-21.9% [at 17.3 µM]
COC1=CC(=O)O[C@@H](/C=C/c2ccccc2)[C@@H]1O,–,–,-0.0629%
CC(C)CC1(C(=O)OCc2ccc(O[C@@H]3O[C@H](CO)[C@@H](O)[C@H](O)[C@H]3O)cc2)CC(=O)OC(C(=O)O)CC(=O)OCC2OC(O1)C(OC(=O)/C=C/c1ccc(O)cc1)C(O)C2O (stereo not given in full),–,–,1.01% [at 9.23 µM]
COC1=Cc2c(nc3n(c2=O)C(C)C(=O)NC3(O)C(C)C)OC=C1 (stereo not given),–,–,-15.5%
CC(C)NC[C@H](O)COc1ccc(CCOCC2CC2)cc1,inactive,–,–
Cc1cc(O)cc(Oc2cc(C)c(C(=O)O)c(O)c2)c1,–,–,0.29%
C=C1CC/C=C(/CO)C(=O)C[C@@H]2[C@@H]1CC2(C)C,–,–,-8.47%
CCNC(=O)[C@@H]1CCCN1C(=O)[C@H](CCCN=C(N)N)NC(=O)[C@H](CC(C)C)NC(=O)[C@@H](C)NC(=O)[C@H](Cc1ccc(O)cc1)NC(=O)[C@H](CO)NC(=O)[C@H](Cc1c[nH]c2ccccc12)NC(=O)[C@H](Cc1cnc[nH]1)NC(=O)[C@@H]1CCC(=O)N1,–,–,4.36% [at 17.3 µM]
COC(=O)C12C(=O)C(C)=C(O)C1(C)C(C)=CC1C34CCC(OC3=O)C(C)(C)C4CCC12C (stereo not given),inactive [at 17.3 µM],–,–
COc1c2c(c(C)c3c1C(=O)OC3)OC1(C)CC(O)C3(O)C(C)(C)OC(=O)CCC3(C)C1C2 (stereo not given),inactive [at 17.3 µM],–,–
C[C@@H]1O[C@@H](O[C@H]2[C@H](O[C@H]3[C@H](O[C@H]4CC[C@@]5(C)C(CC[C@]6(C)C5CC=C5[C@@H]7CC(C)(C(=O)O)C[C@@H](O)[C@]7(C)CC[C@]56C)[C@@]4(C)CO)O[C@H](C(=O)O)[C@@H](O)[C@@H]3O)O[C@H](CO)[C@H](O)[C@@H]2O)[C@H](O)[C@H](O)[C@H]1O (stereo not given in full),–,–,-4.48% [at 9.23 µM]
COc1ccc(C(=O)O[C@H]2CC(C)=CC[C@@]3(C)[C@@H](OC(C)=O)C[C@@](O)(C(C)C)[C@H]23)cc1,–,–,-18.5% [at 17.3 µM]
COc1cc(/C=C/CO)ccc1O[C@@H]1O[C@H](CO)[C@@H](O)[C@H](O)[C@H]1O,–,–,0.125%
C=CC(C)(C)C1(CC2NC(=O)C3CCCN3C2=O)C(=O)Nc2cc3c(cc21)C=CC(C)(C)O3 (stereo not given),–,–,-0.66% [at 17.3 µM]
CC(C)C1=CCC(C)(O)C(OC2OC(CO)C(O)C(O)C2O)C1 (stereo not given),–,–,2.9%
CC(=O)O[C@H](C[C@@H](C)[C@H]1C(=O)[C@H](O)[C@@]2(C)[C@@H]3CCC4C(C)(C)[C@@H](O[C@@H]5OC[C@H](O)[C@H](O)[C@H]5O)CC[C@@]45C[C@@]35CC[C@]12C)[C@@H]1OC1(C)C (stereo not given in full),inactive [at 17.3 µM],–,–
O=c1ccn(C2OC(CO)C(O)C2O)c(=O)[nH]1 (stereo not given),–,–,1.49%
CC(=O)N[C@H](Cc1ccc(O)cc1)C(=O)N[C@H](CCCN=C(N)N)C(=O)N[C@H](Cc1ccccc1)C(N)=O (Ac-[dY]-[dR]-[dF]-NH2),inactive,–,–
CO/N=C(/C(=O)N[C@@H]1C(=O)N2C(C(=O)O)=C(CSC(=O)c3ccco3)CS[C@H]12)c1csc(N)n1,–,inactive,–
